# Assay outcomes: PubChem, National Center for Advancing Translational Sciences (NCATS)
# The list is not random: actives were taken first. Their share in the collection is about 6.5%.
# VACV mCherry inh: inhibitors of vaccinia virus infection (mCherry reporter signal) | Potency, µM (highest dose often 36.5 µM), actives largely listed as inhibitors | 310,000 compounds, 0.63% hits | Vaccinia virus mCherry reporter infection, fluorescence; calls by dose curve; tested in A549 cells; also: nearly all actives have a fitted effect of over 35% in size
# Marburg entry inh: blocks Marburg virus binding to or entry into cells; Marburg virus pseudotyped entry inhibition, cell reporter; Potency, µM (series often up to 37.8 µM), hits mostly inhibitors; 300,000 compounds, 1.8% hits; AID 540276; calls by dose curve; tested in HEK293 cells
# LASV entry inh: blocks Lassa virus binding to or entry into cells; Lassa virus pseudotype entry inhibition, cell reporter; Potency, µM (titrated, usually from 37.9 µM), usual class: inhibitors; 300,000 compounds, 1.2% hits; calls by dose curve; tested in HEK293 cells; also: nearly all actives have a fitted effect of over 50% in size
# HCMV antiviral: inhibitors of human cytomegalovirus; HFF cells, HCMV-luciferase reporter, 72 h; stronger effect = lower value; activity change, negative = inhibition, % at 57.5 µM; 410,000 compounds, 4.5% hits; AID 1259415; in the data active = activity change below about -60%; inconclusive = no clear call, values can overlap the other calls; inactive = above about -39%
#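 Cell-based, HFFs, 1000 cells/well, 16 h 37C; cpds in DMSO + HCMV-luc, MOI 1 PFU/cell; 72 h 37C; OneGlo luminescence after 5 min RT; norm. to buffer vs Salinomycin 10uM.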
# FMDV inh: foot and mouth disease virus antiviral activity; FMDV antiviral cell-based qHTS; Potency, µM (top dose mostly 57.9 µM), most hits filed as inhibitors; 410,000 compounds, 1.2% hits; AID 1159524; calls by dose curve; tested in HEK293T cells; also: read-out not given here; nearly all actives have a fitted effect of over 45% in size
# Vaccinia Venus: vaccinia inhibition (Venus reporter). 330,000 compounds, 0.46% hits. Potency, µM (top dose mostly 36.5 µM), most hits filed as inhibitors. AID 720580. Vaccinia virus Venus reporter expression, fluorescence; calls by dose curve; tested in A549 cells; also: nearly all actives have a fitted effect of over 30% in size
# Numbers stand for hits; . = inactive; ? = inconclusive; / = no result shown; ! = not active in a repeat; [ ] = another dose, or the depositor's remark.
SMILES,VACV mCherry inh,Marburg entry inh,LASV entry inh,HCMV antiviral,FMDV inh,Vaccinia Venus
Cc1cccc(CS(=O)(=O)c2ncc(Cl)c(C(=O)Nc3nc4ccc(F)cc4s3)n2)c1,?,.,?,-60.3,15.8µM,?
C(=Nc1cccnc1)c1ccc2ccccc2n1,.,/,/,/,/,.
CC1(C)Cc2c(C#N)c(N3CCN(C(=O)c4ccco4)CC3)nc(Cc3ccccc3)c2CO1,.,?,.,.,39.8µM,.
COc1cc(-c2ccc(C)cc2)cc2c1OCCN(C(=O)CCn1ccc(C)n1)C2,.,/,/,/,.,.
COc1ccccc1OC(C)C(=O)N1CC(=O)Nc2ccccc21 (configuration not stated),.,.,.,-72,.,.
CCCc1cc(-c2[nH]ncc2-c2ccc(C(=O)OCC)o2)c(O)cc1O,?,?,.,-62,/,?
CNc1nc2cnc(Nc3ccccn3)cc2n1-c1cc(OC)c(OC)c(OC)c1,/,/,/,.,/,/
CNC(=O)CSc1nnc(-c2ccccc2)n1C,.,/,/,.,251µM,.
CCOC(=O)[C@H](CCc1ccccc1)N[C@@H](C)C(=O)N1Cc2cc(OC)c(OC)cc2C[C@H]1C(=O)O,/,/,/,/,.,/
COc1ccc(S(=O)(=O)N2CCC(C)CC2)cc1OC,/,/,/,.,.,/
CCn1cc(C(=O)NCCc2ccc(C)cc2)c(=O)c2cc(S(=O)(=O)N(C)C)ccc21,.,.,.,.,.,.
CC(C)n1cnc2c(Nc3cccc(Cl)c3)nc(NCCCO)nc21,?,/,/,.,.,10µM
OCc1cc2c(cn1)[nH]c1ccccc12,.,/,/,/,.,.
CCn1cc2c(n1)-c1c(oc(C(=O)Nc3cccc(C)c3C)c1C)CC2,.,/,.,.,.,.
COc1ccc(N(Cc2cc3cccc(C)c3[nH]c2=O)C(=O)c2cccc(Cl)c2)cc1,.,?,?,.,.,.
O=C(NCc1ccccc1Cl)NCc1noc2ccccc12,.,/,.,.,.,.
CCOc1ccc(CCNC(=O)c2cc3c(s2)-c2c(C)cccc2OC3)cc1,.,.,/,.,.,.
CO[C@@]12[C@H](COC(N)=O)C3=C(C(=O)C(C)=C(N)C3=O)N1C[C@@H]1N[C@@H]12,?,/,/,.,.,?
CC(C)[C@@H](OCc1ccccc1)[C@H](C)/C=N/OC[C@@H](O)[C@H]1O[C@@H]2OC(C)(C)O[C@@H]2[C@H]1O,/,.,/,/,/,/
O=C(/C=C/c1cccnc1)c1cccc(O)c1,.,?,?,.,.,.
C[C@H](NC(=O)CSc1nnc(COc2ccccc2)o1)c1ccccc1,/,.,/,/,/,/
Cc1c(C(=O)NCCN(C)C)oc2c1-c1nn(Cc3cccc(Cl)c3)cc1CC2,.,/,.,-68.4,.,.
COc1ccc(C(=O)NCC(c2ccc(N(C)C)cc2)N2CCc3ccccc32)cc1OC (configuration not stated),.,/,.,?,.,.
O=c1cc(COc2ccccc2Cl)nc2scc(-c3ccccc3)n12,.,?,.,-87.6,.,.
Cc1ccc(OCCOc2cccc(C=C3C(=O)NC(=O)NC3=O)c2)c(C)c1,.,?,?,.,14.1µM,.
SMILES,VACV mCherry inh,Marburg entry inh,LASV entry inh,HCMV antiviral,FMDV inh,Vaccinia Venus
COc1ccccc1Nc1nnc(SCC(=O)c2cc(C)n(CC3CCCO3)c2C)s1 (configuration not stated),/,.,.,-76,.,.
Cc1cc(Cl)ccc1NC(=S)NCCc1ccc(Cl)cc1,?,?,.,-83.1,.,.
COc1ccc(/C=C/c2ccc3ccccc3[n+]2C)cc1OC,.,/,/,/,.,?
Cc1ccc2nc(-c3ccncc3)c(Nc3ccccc3C)n2c1,.,.,.,?,.,.
CCNc1sc(C(=O)c2cccs2)c(N)c1-c1nc2ccccc2s1,.,?,?,-80,.,.
COc1cccc(-c2nnc(SCC(=O)N3CCCC3=O)n2-c2ccccc2)c1,.,.,.,.,/,.
CC(CCN1CCCc2nc(C)c(C)cc21)=NOC[C@@H](C)[C@H](OCc1ccccc1)C(C)C,/,.,/,/,/,/
CC(=O)c1ccccc1S(=O)(=O)N1CCN(c2nc(-c3cccs3)nc3ccccc23)CC1,.,/,/,/,/,.
O=C1C=C2C=C[C@H]3C[C@]2(O1)[C@@H]1CCCCN13,.,?,?,?,.,?
CC(=O)Nc1ccc(C(=O)NNC(=O)c2cccs2)cc1,.,.,.,-66.7,.,.
CCOC(=O)CSC1=C(C#N)C(=O)NC(c2ccc(OC)c(OC)c2)S1 (configuration not stated),.,.,.,.,28µM,.
Nc1ncnc2c1nc(Sc1ccc(Cl)cc1)n2[C@H]1OC2COP(=O)(O)O[C@H]2[C@@H]1O (some centres not stated),.,/,/,/,/,.
CN(C)c1nc(CN2CCCCC2c2cccnc2)nc2ccccc12 (configuration not stated),.,/,/,/,.,.
CCCCC(=O)NC(c1ccccc1Cl)c1c(O)ccc2ccccc12 (configuration not stated),?,.,.,?,?,.
Cc1ccccc1N1CCN(C2CCCN(C(=O)c3ccccn3)C2)CC1 (configuration not stated),.,?,?,.,.,.
Cc1ccc(NC(=O)N[C@H]2CC[C@@]34CCCN3C(=O)CCC[C@H]4[C@H]2C)cc1,/,/,/,.,/,/
COC(=O)N/N=C/c1ccc([N+](=O)[O-])s1,.,?,?,.,.,?
Cc1cccc(N2CCN(C(=O)CN3C(=O)COc4ccc(S(=O)(=O)N5CCCCCC5)cc43)CC2)c1C,.,.,.,-73.2,.,.
S=C(NC1CC1)NC1CCCc2ccccc21 (configuration not stated),/,.,.,-62,.,/
COc1ccc(C=Cc2ccc3ccccc3n2)c(OC)c1,?,/,/,-88,?,.
COc1ccccc1/C=C/C=C1\Oc2c(ccc(O)c2CN2CCN(CCO)CC2)C1=O,.,.,.,-93,.,.
CC(=O)/C=C\c1cn(-c2ncc(C(F)(F)F)cc2Cl)c2ccccc12,/,?,?,.,32µM,.
CCC(=O)N1CCc2cc(S(=O)(=O)CCC(=O)N3CCN(c4ccc(Cl)cc4)CC3)ccc21,.[7.34 µM],?,.,-76.6!,?,.[7.34 µM]
CC(C)(c1ccccc1)c1ccc(OCCCN2CCNCC2)cc1,.,?,?,-88,.,.
COc1ccc(C(=O)N2CCN(c3ccccn3)CC2)cc1[N+](=O)[O-],.,.,.,-80.1,.,.
COc1ccc(NC(=O)CCc2c(C)nc3c(c2C)c(=O)n(C)c(=O)n3C)c(OC)c1,.,.,.,-76.4,?,.
CCc1ccc(N2C(=O)CS(=O)(=O)C23C(=O)N(Cc2ccccc2)c2ccccc23)cc1 (configuration not stated),.,/,.,.,.,.
CCOc1ccc(C(C(=O)NCC2CCCO2)N(C(=O)c2snc(C(N)=O)c2N)c2ccccc2F)cc1 (configuration not stated),.,?,7.1µM,.,.,.
CC1=Nc2cc(C(=O)NC3CCCC3)ccc2Sc2ccc(Br)cc21,?,?,.,-75.6,.,?
